Shown are actives, neighbours in structure and some others; about 3.6% of the full set was active somewhere.
HSF1 inhib = HSF1 inhibition. NIH3T3-HGL HSE-luciferase, MG132-induced, luminescence 8 h; stronger effect = lower value. activity change, negative = inhibition, % at 7.5 µM (by protocol). AID 2098. 300,000 compounds, 0.77% hits;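 active means more than half of replicate wells show activity change below -50%, luminescence cut by over half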;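 further: luciferase reports HSF-1 transcriptional activity via heat shock element; 0% = median of DMSO wells and -100% = zero luminescence signal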
HSF1 activator = increases HSF-1 driven luciferase reporter signal; NIH3T3-HGL HSF-1 luciferase reporter, MG132, 8 h; 100% = twice DMSO control signal; activation, % at 9 µM; 300,000 compounds, 1.7% hits; AID 504408;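 active means mean replicate activation of at least 50% with a set share of replicates each reaching 50%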;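 further: 0% = median of the neutral control wells and 100% = twice that signal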
TROY NFkB inh = TROY signaling inhibition; Q293 LMP1-TROYcd NF-kB luciferase reporter, 4 h; inhibition, % at 10 µM; 360,000 compounds, 0.98% hits; AID 1347056;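 active means compounds whose plate-normalised and pattern-corrected inhibition of the luciferase reporter signal at the single screening dose is 50% or more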
LGR2 antag = inhibitors of bursicon-induced Drosophila LGR2 receptor cAMP signaling. HEK293 LGR2, CRE-luciferase, bursicon-stimulated, 4 h. AID 720647. 380,000 compounds, 0.35% hits. inhibition, % at 9.99 µM;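 active means drop in luminescence signal, shown as inhibition above about 50% in the replicate tests, limit read from the data, passing the limit was not always enough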;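 further: agonist challenge used bursicon conditioned medium at about half maximal strength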
EBV LMP1 NFkB = reduces LMP1-driven NF-kappaB luciferase signal; inhibition, % at 12.5 µM; 350,000 compounds, 0.69% hits; LMP1-induced NF-kappaB luciferase reporter cells, luminescence; in the data active means inhibition above about 41%;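 further: 0% = neutral control wells and 100% = reference inhibitor control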
TWEAK-Fn14 inh = inhibitors of TWEAK-Fn14 interaction signaling. TWEAK-stimulated Fn14 reporter cells, luciferase luminescence, 8 h. inhibition, % at 10 µM. 360,000 compounds, 2% hits; in the data active means inhibition above about 50%
Numbers without * were called inactive; ? = inconclusive; / = no result given; ! = repeats disagree.

SMILES	HSF1 inhib	HSF1 activator	TROY NFkB inh	LGR2 antag	EBV LMP1 NFkB	TWEAK-Fn14 inh
CC1CCCCN1S(=O)(=O)c1ccc(C(=O)Nc2ccccc2-c2nc3ccccc3[nH]2)cc1 (stereo unspecified)	-2.4	-5.4	25.6	9.6	-4.1	53.0*
Cc1cccc(/N=C/c2c(O)[nH]c3ccccc23)n1	20.2	41.8	-49.5	-69.7	-67.0	0.9
O=C(NCC(c1cccnc1)N1CCN(c2ccccc2F)CC1)C1CCCCC1 (stereo unspecified)	-5.2	-10.5	/	/	6.3	84.8*
COc1ccccc1C1=NNC(=Nc2cccc(S(=O)(=O)N(C)C)c2)SC1	-42.6	-43.8	16.4	7.7	-2.3	50.5*
O=C(C[C@H]1CC[C@H](NC(=O)c2cccc(F)c2)[C@H](CO)O1)NCc1ccc(Oc2ccccc2)cc1	/	/	/	1.6	/	/
COc1ccc(C(=O)O/N=C(\N)c2ccc(OC)c(OC)c2)c(OC)c1	25.1	34.3	-40.8	/	-13.5	-6.3
CCc1ccc(Oc2nnnn2-c2ccc(C(N)=O)cc2)cc1	-0.7	-5.1	-0.9	0.4	-5.8	-17.9
O=C(C[C@@H]1C[C@H]2c3cc(NC(=O)Nc4ccc(C(F)(F)F)cc4)ccc3O[C@H]2[C@H](CO)O1)NCCc1ccccc1	/	/	/	27.5	/	/
O=C(CCl)N(c1ccc(Cl)cc1)c1c[nH]c2ccccc12	-92.8*	-93.3	-78.0	-38.5	?	66.6*
Cc1cc(C(=O)NCCC2=CCCCC2)c(C)o1	32.7	60.1*	1.3	4.0	-22.0	6.3
C[C@@H]1CN([C@@H](C)CO)C(=O)c2cc(NC(=O)NC3CCCCC3)ccc2O[C@H]1CN(C)S(=O)(=O)c1cn(C)cn1	/	/	/	-7.4	/	/
Cc1ccc(C(C)C)c(OCC(=O)NN2C(=O)c3ccccc3C2=O)c1	-7.7	-3.4	-4.7	-5.2	-0.2	3.3
COc1cccc(-c2cn(CC[C@@H]3CC[C@H](NC(=O)CN(C)C)[C@H](CO)O3)nn2)c1	/	/	/	3.6	/	/
O=C(c1ccco1)N1CCN(S(=O)(=O)c2c(Cl)cccc2Cl)CC1	-3.3	-18.2	-11.3	12.1	8.4	92.1*
CC(=O)Nc1ccc2c(c1)C(=O)N(C)[C@H]1CC[C@@H](CC(=O)Nc3cn(C)nc3C)O[C@@H]1CO2	/	/	/	8.0	/	/
Cc1ccc2nc3sc(C(=O)N4CCOCC4)c(N)c3cc2c1	-28.2	-28.0	11.9	/	63.6*	9.6
CCCNS(=O)(=O)c1ccc(NC(=O)Cc2cccs2)cc1	-0.8	3.0	3.4	/	13.2	-0.8
CCC(=O)N1CC2(C1)CN(S(C)(=O)=O)[C@@H](CO)c1c2c2ccc(OC)cc2n1C	/	/	/	-2.0	/	/
CN(c1cccc(Cl)c1)S(=O)(=O)c1cccc(C(=O)Nc2nc3ccccc3[nH]2)c1	-16.9	-14.3	34.9	?	30.1	74.3*
O=c1cc(C(F)(F)F)[nH]c2ccc(OC(F)(F)F)cc12	-9.4	3.3	48.3	/	/	-3.9
Cc1ccc(Cl)cc1NC(=O)COC(=O)c1ccccc1O	-5.4	-4.4	0.4	4.0	3.6	-33.1
O=C(NC1CCCCC1)c1sc(=S)n2c1[nH]c(=O)c1ccccc12	2.3	-1.5	60.1*	/	-12.9	-12.1
O=C1C=C(Nc2ccc(F)cc2)c2ccccc2C1=O	/	/	32.2	-42.1	-7.5	46.7
O=C(Nc1ccc2ccccc2n1)c1ccccc1	25.6	36.6	-3.7	-113.6	-15.2	20.5
OCC1OC(n2ccc3c(NO)ncnc32)C(O)C1O (stereo unspecified)	/	/	45.6	92.0*	79.8*	81.6*
O=C(Nc1ccccc1)N1CC(=O)N2[C@H](C1)[C@@H](c1ccc(C#CC3CCCC3)cc1)[C@@H]2CO	/	/	/	-5.5	/	/
Cc1ccc(NC(=O)CSc2ncnc3ccccc23)cc1S(=O)(=O)N1CCCCCC1	7.3	10.5	53.5*	41.8	21.2	86.5*
CC(OC(=O)c1ccc(S(C)(=O)=O)c([N+](=O)[O-])c1)C(=O)NC1C2CC3CC(C2)CC1C3 (stereo unspecified)	/	/	48.6	8.2	/	101.6*
Clc1cc2nc(-c3cccnc3Cl)[nH]c2cc1Cl	26.0	54.8*	-40.7	-101.0	-49.9	8.1
COc1ccc(-c2csc3ncnc(Sc4nnnn4C)c23)cc1	/	/	28.6	?	86.8*	56.0*
